From PubChem BioAssay come the findings set out here.

By AC50 is commonly meant the concentration at which the activity in the assay is half-maximal. What is called IC50 is the concentration that inhibits the measured activity by half. Broadly, the viability is a read-out of living cells in per cent, often relative to untreated cells.

Experiment [1] is described as follows: viability loss in pontine glioma line – cell-based, SU-DIPG-XVII, MIPE5.0, CellTiter-Glo, qHTS, dose response (AID 1347060; cut-off not given, nearly all actives have AC50 up to about 26 µM;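 as to AC50: cells exposed to compound for 48 hours before viability readout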). The note with it: CellTiter-Glo ATP luminescence. (In ATP-based viability assays light output follows the ATP content of the culture.)
Experiment [2] can be described thus: viability loss in pontine glioma line – cell-based, SU-DIPG-XIII, MIPE4.0, CellTiter-Glo, qHTS, dose response (AID 1347061; cut-off not given, nearly all actives have AC50 up to about 37 µM;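 also: cells exposed to compound for 48 hours before readout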). The note with it: CellTiter-Glo ATP luminescence.
Experiment [3] in a line: viability loss in pontine glioma line – cell-based, SU-DIPG-XXV, MIPE5.0, CellTiter-Glo, qHTS, dose response (AID 1347065; cut-off not given, nearly all actives have AC50 up to about 26 µM;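 also: cells exposed to compound for 48 hours before ATP readout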). Conditions: CellTiter-Glo ATP luminescence.
Experiment [4] is described as follows: viability loss in pontine glioma line – cell-based, SU-DIPG-XIII, MIPE5.0, CellTiter-Glo, qHTS, dose response (AID 1347064; cut-off not given, nearly all actives have AC50 up to about 23 µM;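 also: cells exposed to compound for 48 hours before the viability read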). Conditions: CellTiter-Glo ATP luminescence.
Experiment [5] is described as follows: JHH-DIPG-1 glioma cell viability, MIPE5.0 library, CellTiter-Glo luminescence, qHTS (AID 1347067; cut-off not given, nearly all actives have AC50 up to about 26 µM;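 also: cells exposed to compound for 48 hours before readout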). The note with it: JHH-DIPG-1 glioma viability, CellTiter-Glo ATP luminescence.
A short description of experiment [6]: growth inhibition of DIPG cells – cell-based, MIPE5.0 library, qHTS (AID 1347068; cut-off not given, nearly all actives have IC50 up to about 30 µM;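 as to IC50: cells exposed to compound for 48 hours before viability readout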). The note with it: SU-DIPG-XXV viability.
Experiment [7] is described as follows: viability loss in pontine glioma line – cell-based, SU-DIPG-IV, MIPE4.0, CellTiter-Glo, qHTS, dose response (AID 1347063; cut-off not given, nearly all actives have AC50 up to about 30 µM;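 also: compound exposure lasted 48 hours before the viability readout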). Conditions: CellTiter-Glo ATP luminescence.
Experiment [8] in a line: growth inhibition of DIPG cells – cell-based, MIPE4.0 library, CellTiter-Glo luminescence, qHTS (AID 1347066; cut-off not given, nearly all actives have AC50 up to about 30 µM;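 also: cells exposed to compound for 48 hours before readout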). Conditions: SU-DIPG-VI viability, CellTiter-Glo ATP luminescence.
Experiment [9] can be described thus: viability loss with induced miR-34 in A549 – imaging, A549 dox-inducible miR-34, nuclei and caspase counts, primary screen (AID 1347080;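 active = compounds whose cell count with miR-34 switched on is under 0.7 times the count with it off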). Conditions: A549 miR-34 inducible, Hoechst nuclei count, 48 h.
Experiment [10] can be described thus: compounds altering HSF1 focus formation in cells – imaging, Selleck Cancer Library (AID 1347162; in the data active = plate-normalised HSF1 focus index below about 0.46). The note with it: human cells, HSF1 nuclear foci imaging, at 10 µM; SSMD: measured here: HSF1 foci SSMD mean; cell count: measured here: cell number; plate-normalised HSF1 focus index: stronger effect = lower value.
Experiment [11] is described as follows: MELAS cybrid and Rieske KO viability enhancers – cell-based, MELAS cybrids, Rieske KO mouse fibroblasts, CellTiter-Glo, primary screen (AID 1508586;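 active = mean z-score across replicates of 1.96 or higher in either the MELAS or the Rieske mutant cell line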;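 also: z relative to plate mean and SD of compound and empty wells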). Conditions: low glucose.
Experiment [12] can be described thus: drug combination growth inhibition, ovarian cancer – cell-based, oncology-focused library, rucaparib conditional, profiling panel (AID 1508598). Conditions: patient-derived ovarian cancer cells, CellTiter-Glo viability, 144 h, stronger effect = lower value.

Inconclusive results are not listed. Active and inactive are the calls of the source.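 The calls were made as follows, unless noted: active = normalized viability below 100% at a tested concentration; inactive = the rest.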

In the case of `COc1cc(C(C)C)c2c(c1)S(=O)(=O)N(COc1cc(=O)n3cccc(OCCN4CCCCC4)c3n1)C2=O`, the AC50 was 23.5 µM (active) in experiment [1] and 20.9 µM (active) in [3]. Moreover, the call in [2] was inactive.

Turning to `NC(=O)c1c(OCc2c(F)cc(Br)cc2F)nsc1NC(=O)NCCCCN1CCCC1`, the concentration at half-maximal activity (AC50) in experiment [1] was 4.68 µM (active); in experiment [2], 6.62 µM (active); in [4] it was 3.32 µM (active); in [3], 3.32 µM (active); in [5], 18.6 µM (active). Also, the IC50 in experiment [6] was 23.5 µM (active).

Take `Cc1n[nH]c(C)c1Cc1sc2c(c1C(=O)N1C[C@H](O)CO1)c(=O)n(C)c(=O)n2CC(C)C`: the call in [1], in experiment [2], in [7], in experiment [8], in experiment [5] and in [6] was inactive.

As for `CS(=O)(=O)N1CCN(Cc2cc3nc(-c4cccc5[nH]ncc45)nc(N4CCOCC4)c3s2)CC1`, the concentration at half-maximal activity (AC50) in [1] was 1.18 µM (active); in [2] it was 5.26 µM (active); in experiment [7] it was 166 nM (active); in experiment [4], 1.32 µM (active); in [3], 0.661 µM (active). In addition, the half-maximal inhibitory concentration (IC50) in [6] was 4.17 µM (active). In addition, the fold change in experiment [9] (stronger effect = lower value, cell number ratio, induced over uninduced) was 0.864 (inactive); in [9] (measured here: relative caspase fold change +Dox/-Dox), 0.859. Moreover, the cell count in experiment [9] (measured here: total cells with miR-34 induction, stronger effect = lower value) worked out at 1360; in [9] (measured here: total cells without miR-34 induction), 1570; in experiment [10], 6530. This molecule had an SSMD in [10] of -1.97. In addition, in experiment [10], the plate-normalised HSF1 focus index is 0.899 (inactive). For the same molecule, the z-score was 3.74 (active) in experiment [11] (MELAS cybrid survival, CellTiter-Glo 48 h, stronger effect = higher value) and 1 in experiment [11] (Rieske KO mouse fibroblast survival, CellTiter-Glo 72 h). Also, the viability is 111% (inactive) in [12] (at 0.000305 µM, OCI-C5x cells, with rucaparib 10 µM, 100% = cells with rucaparib alone); 127% (inactive) in [12] (at 0.000305 µM, OCI-C5x cells, without rucaparib); 98.9% (active) in [12] (at 0.000305 µM, OCI-P5x cells, with rucaparib 20 µM, 100% = cells with rucaparib alone); 94.9% (active) in experiment [12] (at 0.000305 µM, OCI-P5x cells, without rucaparib); 121% (inactive) in experiment [12] (at 0.00122 µM, OCI-C5x cells, with rucaparib 10 µM, 100% = cells with rucaparib alone); 119% (inactive) in experiment [12] (at 0.00122 µM, OCI-C5x cells, without rucaparib). Moreover, the viability is 98.2% (active) in [12] (at 0.00122 µM, OCI-P5x cells, with rucaparib 20 µM, 100% = cells with rucaparib alone); 92.1% (active) in experiment [12] (at 0.00122 µM, OCI-P5x cells, without rucaparib); 109% (inactive) in experiment [12] (at 0.00488 µM, OCI-C5x cells, with rucaparib 10 µM, 100% = cells with rucaparib alone); 120% (inactive) in experiment [12] (at 0.00488 µM, OCI-C5x cells, without rucaparib); 94.4% (active) in experiment [12] (at 0.00488 µM, OCI-P5x cells, with rucaparib 20 µM, 100% = cells with rucaparib alone); 93.2% (active) in experiment [12] (at 0.00488 µM, OCI-P5x cells, without rucaparib). Besides, the viability in experiment [12] (at 0.0195 µM, OCI-C5x cells, with rucaparib 10 µM, 100% = cells with rucaparib alone) was 111% (inactive); in experiment [12] (at 0.0195 µM, OCI-C5x cells, without rucaparib), 118% (inactive); in [12] (at 0.0195 µM, OCI-P5x cells, with rucaparib 20 µM, 100% = cells with rucaparib alone), 96.3% (active); in experiment [12] (at 0.0195 µM, OCI-P5x cells, without rucaparib) it was 87.5% (active); in experiment [12] (at 0.0781 µM, OCI-C5x cells, with rucaparib 10 µM, 100% = cells with rucaparib alone), 114% (inactive); in experiment [12] (at 0.0781 µM, OCI-C5x cells, without rucaparib) it was 108% (inactive). The viability in experiment [12] (at 0.0781 µM, OCI-P5x cells, with rucaparib 20 µM, 100% = cells with rucaparib alone) was 92.7% (active); in experiment [12] (at 0.0781 µM, OCI-P5x cells, without rucaparib) it was 88.1% (active); in experiment [12] (at 0.313 µM, OCI-C5x cells, with rucaparib 10 µM, 100% = cells with rucaparib alone), 105% (inactive); in experiment [12] (at 0.313 µM, OCI-C5x cells, without rucaparib) it was 107% (inactive); in [12] (at 0.313 µM, OCI-P5x cells, with rucaparib 20 µM, 100% = cells with rucaparib alone), 72.6% (active); in experiment [12] (at 0.313 µM, OCI-P5x cells, without rucaparib), 78.2% (active). Besides, the viability was 125% (inactive) in [12] (at 1.25 µM, OCI-C5x cells, with rucaparib 10 µM, 100% = cells with rucaparib alone); 123% (inactive) in experiment [12] (at 1.25 µM, OCI-C5x cells, without rucaparib); 82.3% (active) in experiment [12] (at 1.25 µM, OCI-P5x cells, with rucaparib 20 µM, 100% = cells with rucaparib alone); 82.1% (active) in [12] (at 1.25 µM, OCI-P5x cells, without rucaparib); 114% (inactive) in [12] (at 5 µM, OCI-C5x cells, with rucaparib 10 µM, 100% = cells with rucaparib alone); 120% (inactive) in [12] (at 5 µM, OCI-C5x cells, without rucaparib). Moreover, the viability is 54.2% (active) in experiment [12] (at 5 µM, OCI-P5x cells, with rucaparib 20 µM, 100% = cells with rucaparib alone) and 70.8% (active) in [12] (at 5 µM, OCI-P5x cells, without rucaparib).

With `CO[C@H]1C[C@@H]2CC[C@@H](C)[C@@](O)(O2)C(=O)C(=O)N2CCCC[C@H]2C(=O)O[C@H]([C@H](C)C[C@@H]2CC[C@@H](OC(=O)C(C)(CO)CO)[C@H](OC)C2)CC(=O)[C@H](C)/C=C(\C)[C@@H](O)[C@@H](OC)C(=O)[C@H](C)C[C@H](C)/C=C/C=C/C=C/1C`, the half-maximal activity concentration (AC50) in experiment [1] is 14.4 µM (active); in [3], 12.9 µM (active); in experiment [8] it was 9.35 µM (active); in experiment [5], 14.4 µM (active). In experiment [2], the molecule was classed as inactive. Also, in [10], the SSMD worked out at 0.578. In addition, the cell count in experiment [10] is 6900. The plate-normalised HSF1 focus index in experiment [10] is 1.05 (inactive).

Consider `C[C@@H](NC(=O)c1ncnc(N)c1Cl)c1ncc(C(=O)Nc2cc(C(F)(F)F)c(Cl)cn2)s1`, for which the AC50 in [1] is 16.6 µM (active); in experiment [2], 18.7 µM (active); in [4], 14.8 µM (active); in [5], 5.9 µM (active). For the same molecule, the molecule was called inactive in experiment [8] and in experiment [6].
